Laboratory results: PubChem BioAssay
Activity calls are given as the source filed them.

Legend:
Albumin (Bos taurus) = Albumin (Bos taurus) (UniProt P02769); assay: bovine serum albumin binders on microarray, profiling panel, artefact control for SMM control protein annotation, biochemical, small-molecule microarray, Alexa647 label, 635/667 nm fluorescence (AID 1118); conditions: BSA-A647 binding, fluorescence 635 nm, higher = more signal;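 further: score merges 667 nm emission intensity and signal-to-noise per printed compound spot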
[1] = small-molecule microarray binders of probe aXIP, primary screen, biochemical, NeuroSMM set, 635/667 nm fluorescence (AID 1119); conditions: higher = more signal, called active from +8 up or from −8 down;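 further: probe is the protein aXip251-270 applied at 1 µg/mL to compound-printed slides; binding of probe to printed compounds measured as 667 nm fluorescence plus signal to noise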
[2] = small-molecule binders of probe aNOTCH3, primary screen, biochemical, small-molecule microarray, 635/667 nm fluorescence (AID 1120); conditions: higher = more signal;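 further: probe is a biotin-tagged antibody raised against NOTCH3 rather than NOTCH3 protein; score merges spot fluorescence near 667 nm with spot signal to noise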
[3] = small-molecule binders of probe aNOTCH2, primary screen, biochemical, small-molecule microarray, 635/667 nm fluorescence (AID 1121); conditions: higher = more signal;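 further: score merges feature fluorescence read at 667 nm with its signal to noise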
[4] = target: Carbonic anhydrase 2 (Homo sapiens) (UniProt P00918); assay: CAII small-molecule binders, profiling panel, biochemical, small-molecule microarray, Alexa647-labelled CAII (AID 1122); conditions: CAII-A647 binding fluorescence, higher = more signal
[5] = COS7 lysate on small-molecule microarray, probe aHis, 635 nm (AID 1123); conditions: COS7 cell lysate, fluorescence, higher = more signal;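 further: z-score combines 667nm fluorescence intensity with signal-to-noise per printed compound spot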
[6] = compound binding in COS7 lysate, probe aLAP1, primary screen, cell lysate, small-molecule microarray (AID 1124); conditions: probe aLAP1, fluorescence, higher = more signal;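 further: lysate comes from COS7 cells expressing LAP1 and is applied at 0.3 µg/mL; score merges spot fluorescence near 667 nm with signal-to-noise over triplicate slides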
Sam68 (KHDRBS1) = assay: Sam68 small-molecule binders, primary screen, biochemical, small-molecule microarray, 635 nm fluorescence (AID 1125); conditions: small-molecule microarray binding, higher = more signal;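 further: score merges 667 nm channel intensity with signal to noise over triplicate slides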
[7] = tested on: Chordin-like protein 2 (CHRDL2); assay: CHRDL2 small-molecule binders, primary screen, biochemical, small-molecule microarray, 635 nm fluorescence (AID 1126); conditions: small-molecule microarray binding, fluorescence 635 nm; higher = more signal;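 further: printed compound slides probed with Chrdl2 protein at 4 µg/mL for 1 h at 4 C; score merges 667 nm emission intensity with signal to noise over three replicate slides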
[8] = target: Concanavalin-A (Canavalia ensiformis) (UniProt P02866); assay: ConA small-molecule binders, primary screen, artefact control for SMM control protein annotation, biochemical, small-molecule microarray, Alexa647 label, 635 nm (AID 1127); conditions: ConA-A647 binding fluorescence, higher = more signal;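 further: z combines 667 nm emission intensity with signal-to-noise across three replicate slides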
[9] = anti-His antibody binders, primary screen, artefact control for SMM control protein annotation, biochemical, small-molecule microarray, 635 nm fluorescence (AID 1128); conditions: anti-His Alexa647 antibody binding, higher = more signal;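 further: score merges feature fluorescence with signal-to-noise for each printed compound spot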
[10] = tested on: Human papillomavirus type 1a E7 protein (residues 1-88); assay: HPV1a E7 small-molecule binders, primary screen, biochemical, small-molecule microarray, residues 1-88, 635 nm (AID 1129); conditions: small-molecule microarray binding, fluorescence 635 nm; higher = more signal
[11] = target: Focal adhesion kinase 1 (Homo sapiens) (UniProt Q05397); assay: small-molecule microarray binders of FAK, primary screen, biochemical, 635/667 nm fluorescence, BSA, DTT (AID 1130); conditions: PTK2 binding, 635 nm fluorescence, higher = more signal;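 further: composite of spot emission at 667 nm and signal to noise over triplicate slides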
[12] = tested on: Fibrinogen (Alexa647-labelled); assay: fibrinogen binders on compound microarrays, profiling panel, artefact control for SMM control-protein annotation, biochemical, small-molecule microarray, 635/667 nm fluorescence (AID 1131); conditions: fibrinogen-A647 binding fluorescence, higher = more signal;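 further: z-score merges 667 nm fluorescence with per-spot signal-to-noise over triplicate slides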
[13] = target: Follistatin (Homo sapiens) (UniProt P19883); assay: follistatin binders on small-molecule microarrays, primary screen, biochemical, small-molecule microarray, 635/667 nm fluorescence (AID 1132); conditions: FST binding, 635 nm fluorescence, higher = more signal
[14] = target: Fibroblast growth factor 2 (Homo sapiens) (UniProt P09038); assay: FGF2 binders on small-molecule microarrays, primary screen, biochemical, small-molecule microarray, 635/667 nm fluorescence (AID 1133); conditions: small-molecule microarray binding, FGF2, fluorescence 635/667; higher = more signal
[15] = mitochondrial membrane potential change in A549 cells, profiling panel, cell-based, JC-1 fluorescence, basal, 24 h, 100 nL (AID 1138); conditions: higher = more signal;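 further: A549 lung adenocarcinoma cells under basal conditions with no added stimulus; test concentration not given here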
Lefty1 = Lefty1 binders on small-molecule microarrays, primary screen, biochemical, small-molecule microarray, 635/667 nm fluorescence (AID 1139); conditions: small-molecule microarray binding, fluorescence 635/667; higher = more signal
[16] = tested on: wheat germ agglutinin (Triticum aestivum), Alexa647-labelled; assay: wheat germ agglutinin binders on compound microarrays, profiling panel, artefact control for SMM control-protein annotation, biochemical, small-molecule microarray, 635/667 nm fluorescence (AID 1140); conditions: WGA-A647 binding, 635 nm fluorescence, higher = more signal;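 further: score merges 667 nm feature emission with signal to noise over triplicate slides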
[17] = target: Luciferin 4-monooxygenase (Photinus pyralis) (UniProt P08659); assay: firefly luciferase enzyme inhibitors, primary screen, biochemical, luminescence, purified enzyme, 2006 set (AID 1141); conditions: SteadyGlo luminescence, 30 min, higher = more signal, called active from +8 up or from −8 down;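 further: cell-free assay with purified firefly luciferase at 100 ng per well in PBS; test concentration not given here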
Sequence of Luciferin 4-monooxygenase (Photinus pyralis) (P08659 whole entry, looked up): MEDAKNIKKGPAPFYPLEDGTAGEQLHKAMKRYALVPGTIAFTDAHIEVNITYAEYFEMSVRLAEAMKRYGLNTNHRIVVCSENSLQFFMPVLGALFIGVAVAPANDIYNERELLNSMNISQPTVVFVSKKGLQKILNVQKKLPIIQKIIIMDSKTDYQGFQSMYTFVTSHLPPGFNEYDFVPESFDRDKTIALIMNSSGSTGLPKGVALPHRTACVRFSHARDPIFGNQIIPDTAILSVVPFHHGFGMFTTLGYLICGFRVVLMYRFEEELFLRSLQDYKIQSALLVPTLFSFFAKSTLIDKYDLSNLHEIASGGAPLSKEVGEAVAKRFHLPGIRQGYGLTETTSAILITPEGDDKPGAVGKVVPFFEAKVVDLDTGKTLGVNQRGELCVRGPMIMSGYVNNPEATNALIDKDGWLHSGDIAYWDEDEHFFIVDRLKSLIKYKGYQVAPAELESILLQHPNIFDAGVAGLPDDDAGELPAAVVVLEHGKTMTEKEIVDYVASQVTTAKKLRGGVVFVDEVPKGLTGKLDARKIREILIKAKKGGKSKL

Sequence of Fibroblast growth factor 2 (Homo sapiens) (P09038 whole entry, looked up): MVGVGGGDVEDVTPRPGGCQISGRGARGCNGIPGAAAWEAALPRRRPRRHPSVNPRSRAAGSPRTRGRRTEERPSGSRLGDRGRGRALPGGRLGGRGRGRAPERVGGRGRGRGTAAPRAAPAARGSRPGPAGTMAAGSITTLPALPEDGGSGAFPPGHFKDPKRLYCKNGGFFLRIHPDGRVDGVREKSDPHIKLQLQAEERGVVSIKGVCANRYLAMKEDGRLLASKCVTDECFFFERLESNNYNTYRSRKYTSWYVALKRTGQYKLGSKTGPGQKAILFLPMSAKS
Sequence of Follistatin (Homo sapiens) (P19883 whole entry, looked up): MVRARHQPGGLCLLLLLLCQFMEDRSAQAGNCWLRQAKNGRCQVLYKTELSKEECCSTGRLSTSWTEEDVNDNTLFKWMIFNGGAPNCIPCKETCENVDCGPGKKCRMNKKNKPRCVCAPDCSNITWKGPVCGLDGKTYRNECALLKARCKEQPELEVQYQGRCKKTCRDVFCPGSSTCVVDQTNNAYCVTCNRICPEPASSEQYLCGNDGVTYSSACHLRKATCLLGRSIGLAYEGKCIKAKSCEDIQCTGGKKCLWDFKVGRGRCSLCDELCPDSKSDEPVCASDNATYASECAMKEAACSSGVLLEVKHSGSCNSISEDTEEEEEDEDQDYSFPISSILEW
Sequence of Albumin (Bos taurus) (P02769 whole entry, looked up): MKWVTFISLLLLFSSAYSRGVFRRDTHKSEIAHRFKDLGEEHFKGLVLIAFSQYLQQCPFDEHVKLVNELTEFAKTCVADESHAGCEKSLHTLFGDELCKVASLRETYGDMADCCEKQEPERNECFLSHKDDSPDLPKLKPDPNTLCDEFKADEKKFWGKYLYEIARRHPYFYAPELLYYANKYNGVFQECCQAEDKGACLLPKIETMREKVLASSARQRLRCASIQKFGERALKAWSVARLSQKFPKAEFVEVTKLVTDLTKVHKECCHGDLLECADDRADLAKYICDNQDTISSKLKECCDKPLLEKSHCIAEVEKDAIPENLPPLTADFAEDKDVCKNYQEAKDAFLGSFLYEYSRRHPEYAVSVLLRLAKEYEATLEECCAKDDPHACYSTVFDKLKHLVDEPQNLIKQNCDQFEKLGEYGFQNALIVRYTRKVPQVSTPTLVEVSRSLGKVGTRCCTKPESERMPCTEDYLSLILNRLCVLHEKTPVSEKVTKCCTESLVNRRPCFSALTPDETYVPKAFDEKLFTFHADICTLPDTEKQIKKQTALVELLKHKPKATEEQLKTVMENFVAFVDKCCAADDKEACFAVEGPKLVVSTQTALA
Sequence of Concanavalin-A (Canavalia ensiformis) (P02866 whole entry, looked up): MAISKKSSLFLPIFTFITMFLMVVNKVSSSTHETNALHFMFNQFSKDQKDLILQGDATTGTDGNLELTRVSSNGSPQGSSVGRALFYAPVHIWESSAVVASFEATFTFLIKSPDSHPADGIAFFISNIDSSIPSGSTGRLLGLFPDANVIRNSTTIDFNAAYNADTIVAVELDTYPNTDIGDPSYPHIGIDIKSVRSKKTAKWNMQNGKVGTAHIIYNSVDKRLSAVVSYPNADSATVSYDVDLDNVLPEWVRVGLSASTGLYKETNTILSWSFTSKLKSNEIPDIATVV
Sequence of Focal adhesion kinase 1 (Homo sapiens) (Q05397 whole entry, looked up): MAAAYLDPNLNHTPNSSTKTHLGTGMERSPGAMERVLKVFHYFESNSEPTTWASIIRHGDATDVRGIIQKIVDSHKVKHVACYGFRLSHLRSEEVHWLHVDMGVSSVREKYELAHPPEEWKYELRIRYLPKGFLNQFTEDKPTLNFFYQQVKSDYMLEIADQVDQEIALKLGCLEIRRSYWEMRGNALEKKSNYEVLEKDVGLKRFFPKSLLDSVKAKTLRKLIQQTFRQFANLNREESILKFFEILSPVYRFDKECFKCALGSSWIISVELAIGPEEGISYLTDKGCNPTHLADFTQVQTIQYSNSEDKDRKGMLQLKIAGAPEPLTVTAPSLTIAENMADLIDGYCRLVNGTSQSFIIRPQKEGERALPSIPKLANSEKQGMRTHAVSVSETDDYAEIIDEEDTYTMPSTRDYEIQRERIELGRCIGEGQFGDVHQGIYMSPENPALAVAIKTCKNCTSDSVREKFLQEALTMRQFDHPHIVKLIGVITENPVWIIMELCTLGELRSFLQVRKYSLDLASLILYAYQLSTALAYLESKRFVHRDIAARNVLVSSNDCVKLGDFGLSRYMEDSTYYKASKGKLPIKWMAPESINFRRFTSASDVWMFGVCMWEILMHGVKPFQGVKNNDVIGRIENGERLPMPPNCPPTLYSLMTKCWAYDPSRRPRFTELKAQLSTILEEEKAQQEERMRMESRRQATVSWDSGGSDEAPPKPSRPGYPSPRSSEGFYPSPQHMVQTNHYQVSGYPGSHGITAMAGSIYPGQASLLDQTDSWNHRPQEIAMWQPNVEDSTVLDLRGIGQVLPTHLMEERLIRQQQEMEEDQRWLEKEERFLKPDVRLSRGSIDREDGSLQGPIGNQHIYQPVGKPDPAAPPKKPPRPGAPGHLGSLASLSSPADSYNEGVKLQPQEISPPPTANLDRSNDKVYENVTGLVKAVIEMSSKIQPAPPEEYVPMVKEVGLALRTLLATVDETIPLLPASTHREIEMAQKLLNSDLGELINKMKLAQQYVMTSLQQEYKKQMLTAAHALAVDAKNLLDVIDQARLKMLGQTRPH

Row | Compound | composite z-score (Albumin (Bos taurus)) | composite Z-score [1] | composite z-score [2] | composite z-score [3] | composite z-score [4] | composite z-score [5] | composite z-score [6] | composite z-score (Sam68 (KHDRBS1)) | composite z-score [7] | composite z-score [8] | composite z-score [9] | composite z-score [10] | composite z-score [11] | composite z-score [12] | composite z-score [13] | composite z-score [14] | z-score [15] | composite z-score (Lefty1) | composite z-score [16] | z-score [17]
1 | C[C@@H](c1ccccc1)N1C(=O)[C@H]2[C@H]3[C@H](O)[C@H](O)CC(=NOC[C@@H](O)COCc4ccco4)[C@@H]3CC[C@H]2C1=O | 0.819 | 0.528 (inactive) | -0.161 | -0.185 | 0.279 | -0.359 | -0.254 | -0.779 | -0.727 | -1.07 | -0.623 | -0.604 | 0.126 | 0.448 | -0.761 | -0.728 | -0.62 | -0.809 | 0.112 | 0.558 (inactive)
2 | CCCCc1nc2c(c3c1C[C@H](C)OC3)CN(CCC(C)C)CC2 | 0.627 | -0.214 (inactive) | -0.0343 | -0.16 | 0.221 | 1.68 | 0.44 | 1.31 | 0.388 | 0.934 | 0.965 | 1.13 | 0.0171 | 0.928 | 0.818 | 0.732 | 1.8 | 1.17 | 0.399 | -0.438 (inactive)
3 | CC(C)(C)N1C(=O)[C@H]2[C@H]3[C@H](O)[C@H](O)CC(=NO[C@@H]4O[C@H](CO)[C@@H](O)[C@H](O)[C@H]4O)[C@@H]3CC[C@H]2C1=O | -0.524 | 0.406 (inactive) | -0.059 | -0.154 | 0.361 | 0.741 | 0.649 | 1.24 | 1.07 | 0.0237 | 1.14 | 1.08 | 1.04 | 0.747 | 1.09 | 0.762 | -0.0208 | 1.13 | 0.398 | 0.0997 (inactive)
4 | Cn1c(=O)n2n(c1=O)[C@H]1[C@H](O)[C@@H]3O[C@@H]3C(=NOC[C@@H](O)COCc3ccco3)[C@H]1CC2 | 0.125 | -0.383 (inactive) | 0.236 | -0.208 | -0.142 | 0.145 | -0.0856 | 0.373 | 0.535 | 0.59 | -0.272 | 0.722 | 0.0225 | 0.617 | 0.357 | 0.468 | 0.596 | 0.777 | -0.0253 | -0.508 (inactive)
5 | CO[C@H]1COC(=O)CC=C[C@H](C)[C@@H](NS(=O)(=O)c2ccc(C)cc2)COC(=O)CC=C[C@@H]1C | -0.498 | -0.38 (inactive) | -0.0436 | -0.151 | -0.0698 | -0.51 | 0.216 | 0.165 | 0.713 | -0.408 | 2.79 | 0.0835 | 0.0018 | 0.0607 | 0.932 | 0.585 | -0.662 | 0.819 | -0.0118 | -0.277 (inactive)
6 | COc1ccc(O[C@H]2C=C[C@@H](c3ccccc3)O[C@@H]2COC(=O)CCC(C)=NO[C@@H](C)c2cc(-c3c(C)cc(C)cc3C)no2)cc1 | -0.0567 | -0.314 (inactive) | -0.187 | -0.153 | -0.505 | -0.451 | -0.522 | -0.822 | -0.654 | -1.63 | -0.566 | -0.23 | -0.174 | -0.223 | -1.32 | -0.848 | 0.67 | -0.773 | -0.204 | 1.21 (inactive)
7 | O=C(NN=C1C[C@@H](O)[C@@H](O)[C@@H]2[C@@H]3C(=O)N(c4cccc(Oc5ccccc5)c4)C(=O)[C@@H]3CC[C@@H]12)OCc1ccccc1 | 0.564 | 0.187 (inactive) | 0.0425 | -0.0995 | -0.249 | 0.36 | -0.0773 | 0.24 | 0.162 | 0.277 | -0.0621 | 0.0508 | 0.0623 | 0.81 | -0.0636 | -0.0953 | -0.0675 | 0.211 | 0.764 | 0.663 (inactive)
8 | COCC1=C2[C@@H](CCc3ccccc3)OB(O)C[C@@H]2n2c(=O)n(-c3ccccc3)c(=O)n2C1 | 0.352 | -0.532 (inactive) | -0.0204 | -0.0649 | 0.0995 | -0.0955 | 0.0421 | -0.0265 | 0.198 | -0.0151 | 0.241 | -0.028 | -0.0493 | -0.434 | 0.133 | 0.506 | 0.581 | 0.336 | -0.228 | -1.19 (inactive)
9 | CC(CCN1CCCCc2nc(C)c(C)cc21)=NOC(C)CN1CCCCc2nc(C)c(C)cc21 (stereo not given) | 0.845 | 0.833 (inactive) | 0.284 | -0.0131 | 0.503 | 1.12 | 0.858 | 1.3 | 1.25 | 0.898 | 2.37 | 1.2 | 0.332 | 0.911 | 1.29 | 1.3 | 0.828 | 1.6 | 1.11 | -0.483 (inactive)
10 | CCOC(=O)NN=C1C[C@@H](O)[C@@H](O)[C@@H]2[C@@H]3C(=O)N(C4CCCCC4)C(=O)[C@@H]3CC[C@@H]12 | 0.272 | -0.288 (inactive) | -0.0598 | -0.0534 | 0.0286 | -0.636 | 1.25 | 0.39 | 0.645 | 0.616 | 0.327 | -0.18 | 0.287 | 0.5 | 0.267 | 0.365 | 0.497 | 0.319 | 0.0034 | -0.182 (inactive)
11 | O=C1[C@H]2[C@H]3[C@H](O)[C@H](O)CC(=NO[C@@H]4O[C@H](CO)[C@@H](O)[C@H](O)[C@H]4O)[C@H]3CC[C@H]2C(=O)N1C1CCCCC1 | 0.785 | -0.0164 (inactive) | 0.11 | -0.112 | 0.124 | 0.197 | 0.3 | 1.3 | -0.298 | -0.316 | 0.648 | 1.16 | 0.84 | 0.402 | -0.384 | -0.0148 | -0.0288 | 0.625 | 0.183 | 0.23 (inactive)
12 | NCCCCCNC(=O)[C@@H]1C[C@@H]2C(=O)N3CCC[C@H]3C(=O)N2[C@@H]1c1cccc(OCCO)c1 | 0.533 | 1.34 (inactive) | 0.453 | 0.294 | 0.659 | 1.68 | 1.09 | 1.19 | 1.14 | 1 | 1.83 | 0.689 | 1.13 | 0.974 | 1.34 | 0.878 | -0.269 | 0.437 | 0.881 | -0.115 (inactive)
